Results on 40 molecules are retold here after the supplement of paper PMC7156485.

Molecules are shown by their SMILES. Several values for one entry are separate records, joined by “and”; a condition that tells them apart may be missing. Identical values can stand only once. ± gives the standard deviation of the averaged measurements.
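Further: TDF denotes transformed human dermal fibroblasts of mesenchymal origin.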

One experiment deals with HCC1569. Nature of the experiment: cell number relative to DMSO (% of DMSO); higher = more cells (less growth inhibition / toxicity). To be noted: concentration: 10 µM; 24 h. An outline of the steps:
(§1)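 In 384-well plates holding 800 HCC1569 or TDF cells per well in RPMI with 10% FBS, compounds were tested at 10 µM for 24 h at 37 °C in triplicate. Fixation used 3.7% formaldehyde. Staining used a rabbit anti-H1.0 antibody with an AlexaFluor 647 secondary, plus DAPI. Each value, H1.0 nuclear intensity or cell number, is a median of replicates shown as percent of the plate control, and HCC1569 values were smoothed for positional effects.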
On to `COc1cc2c3cc1Oc1c(OC)c(OC)cc4c1C(Cc1ccc(O)c(c1)Oc1ccc(cc1)CC3N(C)CC2)N(C)CC4.Cl.Cl` (stereo not given), for which the cell number was 90.4.

In the case of `CCOC(=O)c1ncn2c1CN(C)C(=O)c1cc(F)ccc1-2` [Flumazenil], the cell number is 104 ± 7.3.

Take `CC1CCC2(C(=O)O)CCC3(C)C(=CCC4C5(C)CCC(O)C(C)(C)C5CCC43C)C2C1C` (stereo not given) [Ursolic acid]: the cell number is 100.

Molecule `CCCCCC(O)C=CC=CC=CC(O)CC=CCCCC(=O)O` (stereo not given) yielded a cell number of 101.

With `Nc1nc(Cl)nc2c1ncn2C1OC(CO)C(O)C1O` (stereo not given) [2-Chloroadenosine], the cell number was found to be 99.3.

Molecule `Clc1ccc(CON=C(Cn2ccnc2)c2ccc(Cl)cc2Cl)c(Cl)c1` [Oxiconazole] came in with a cell number of 99.8.

In the case of `Cc1nc2sccn2c(=O)c1CCN1CCC(=C(c2ccc(F)cc2)c2ccc(F)cc2)CC1` [Ritanserin], the cell number was determined as 101.

On to `CCCCCC=CCC(O)C=CC=CC=CC(O)CCCC(=O)O` (stereo not given) [Leukotriene B4], for which the cell number was determined as 105.

The molecule `O=C(O)c1cn(C2CC2)c2cc(N3C[C@@H]4C[C@H]3CN4)c(F)cc2c1=O` gave a cell number of 99.1.

`Nc1ncnc2c1ncn2C1OC(CO)C(O)C1O` (stereo not given) [Adenosine]: the cell number turned out to be 107.

The molecule `C[N+]1(C)CCCC1C(=O)[O-].Cl` (stereo not given) registered a cell number of 96.1.

On to `O=C1CCc2cc(OCCCCc3nnnn3C3CCCCC3)ccc2N1` [Cilostazol], for which the cell number came out at 101.

On to `CCN(CC)CCCC(C)Nc1ccnc2cc(Cl)ccc12` (stereo not given) [Chloroquine], for which the cell number is 101.

For the molecule `O=C1c2c(O)cc(O)cc2OC(c2ccc(O)c(O)c2)C1O` (single isomer, unassigned; (+)) [(+)-Taxifolin], the cell number turned out to be 99.5.

`Cc1ccc(-c2n[nH]c3c2C(c2cccc(O)c2)N(c2ccc(C(=O)O)cc2)C3=O)cc1` (stereo not given) registered a cell number of 103.

`Cn1cnc2c(F)c(Nc3ccc(Br)cc3Cl)c(C(=O)NOCCO)cc21` came in with a cell number of 105.

In the case of `NCC1CCC(C(=O)O)CC1` (stereo not given) [Tranexamic acid], the cell number stood at 99.5.

As for `CCN1CCCC1CNC(=O)c1c(O)c(Cl)cc(Cl)c1OC.O=C(O)C(O)C(O)C(=O)O` [S(+)-Raclopride L-tartrate], the cell number worked out at 101.

The molecule `NC(=O)C(=O)[O-].[Na+]` [Sodium Oxamate] had a cell number of 102.

`CCCCCCC=CCCCCCCCC(=O)O` [9(Z)-Hexadecenoic acid] displayed a cell number of 98.8.

In turn, `CS(=O)(=O)CCNCc1nc(-c2ccc3ncnc(Nc4ccc(OCc5cccc(F)c5)c(Cl)c4)c3c2)cs1.Cl.Cl` yielded a cell number of 88.4.

In turn, `CCCCCCCCCCCCCCCCCC(=O)OC(CC(=O)O)C[N+](C)(C)C.[Cl-]` (racemic) [DL-Stearoylcarnitine chloride] displayed a cell number of 101.

In turn, `CCC=CCC=CCC=CCC=CCCCCC(=O)O.[Na]` [6(Z), 9(Z), 12(Z), 15(Z)-Octadecatetraenoic acid] yielded a cell number of 102.

Molecule `CN(C)CCCOc1nn(Cc2ccccc2)c2ccccc12` [Benzydamine] registered a cell number of 100.

Consider `CS(=O)(=O)c1ccc(-c2cc(Br)sc2-c2ccc(F)cc2)cc1`, for which the cell number turned out to be 99.9.

Turning to `CCCCCCCCCCCC=CCC=CCCCC(=O)O` [5(Z), 8(Z)-Eicosadienoic acid], the cell number is 101.

In turn, `Cl.Cl.NCCC(=O)NCCc1cnc[nH]1` [Carcinine dihydrochloride] gave a cell number of 97.3.

`COc1ccc2c(c1OC)N=C(NC(=O)c1cccnc1)N1CCN=C21` showed a cell number of 99.8.

Consider `CSC(=N)N.CSC(=N)N.O=S(=O)(O)O` [S-Methylisothiourea hemisulfate], for which the cell number stood at 103.

In turn, `Nc1ncnc2n[nH]c(Nc3ccc(F)cc3)c12` [MNK1 Inhibitor] came in with a cell number of 91.2.

For the molecule `COc1cccc(-c2cc(=O)c3ccccc3o2)c1N`, the cell number was 99.7 and 100 and 98.4.

`COc1ccc(CC(=O)NC(N=C(NC#N)Nc2cccc3ncccc23)C(C)(C)C)cc1OC` (stereo not given) gave a cell number of 99.9.

The molecule `CCCCCCCCCCCCCCCC(=O)C(F)(F)F` displayed a cell number of 103.

Consider `Cn1cc(C2=C(c3cn(CCCSC(=N)N)c4ccccc34)C(=O)NC2=O)c2ccccc21`, for which the cell number worked out at 53.9.

`CC1=CC(=O)c2ccccc2C1=O` [Menadione] yielded a cell number of 99.9.

`Cc1ccc(C)c(OCCCC(C)(C)C(=O)O)c1` [Gemfibrozil] displayed a cell number of 103.

With `Cc1ccccc1C(OCCN(C)C)c1ccccc1.Cl` (stereo not given) [Orphenadrine hydrochloride], the cell number was 100.

As for `CCOC(=O)C1=C(C)NC(=S)NC1c1cccc(O)c1` (stereo not given) [Monastrol], the cell number was found to be 99.8.

`NC(=O)c1ccc(-c2nc(-c3ccc4c(c3)OCCO4)c(-c3ccccn3)[nH]2)cc1` displayed a cell number of 97.4.

As to `NC(=O)N1C(=O)/C(=C(\O)c2cccs2)c2cc(Cl)ccc21`, the cell number was 101.

For a further experiment, the system named is TDF. The experiment is described as above. To be noted: concentration: 10 µM; 24 h. Summed up:
as §1
Consider `COc1cc2c3cc1Oc1c(OC)c(OC)cc4c1C(Cc1ccc(O)c(c1)Oc1ccc(cc1)CC3N(C)CC2)N(C)CC4.Cl.Cl` (stereo not given), for which the cell number is 92.2.

Regarding `CCOC(=O)c1ncn2c1CN(C)C(=O)c1cc(F)ccc1-2` [Flumazenil], the cell number turned out to be 97.3 ± 3.1.

Turning to `CC1CCC2(C(=O)O)CCC3(C)C(=CCC4C5(C)CCC(O)C(C)(C)C5CCC43C)C2C1C` (stereo not given) [Ursolic acid], the cell number worked out at 101.

In the case of `CCCCCC(O)C=CC=CC=CC(O)CC=CCCCC(=O)O` (stereo not given), the cell number came out at 100.

Regarding `Nc1nc(Cl)nc2c1ncn2C1OC(CO)C(O)C1O` (stereo not given) [2-Chloroadenosine], the cell number was 119.

`Clc1ccc(CON=C(Cn2ccnc2)c2ccc(Cl)cc2Cl)c(Cl)c1` [Oxiconazole] displayed a cell number of 101.

For `Cc1nc2sccn2c(=O)c1CCN1CCC(=C(c2ccc(F)cc2)c2ccc(F)cc2)CC1` [Ritanserin], the cell number worked out at 111.

The molecule `CCCCCC=CCC(O)C=CC=CC=CC(O)CCCC(=O)O` (stereo not given) [Leukotriene B4] registered a cell number of 98.8.

`O=C(O)c1cn(C2CC2)c2cc(N3C[C@@H]4C[C@H]3CN4)c(F)cc2c1=O` came in with a cell number of 109.

Take `Nc1ncnc2c1ncn2C1OC(CO)C(O)C1O` (stereo not given) [Adenosine]: the cell number came out at 109.

Take `C[N+]1(C)CCCC1C(=O)[O-].Cl` (stereo not given): the cell number is 115.

For `O=C1CCc2cc(OCCCCc3nnnn3C3CCCCC3)ccc2N1` [Cilostazol], the cell number was 109.

Molecule `CCN(CC)CCCC(C)Nc1ccnc2cc(Cl)ccc12` (stereo not given) [Chloroquine] returned a cell number of 99.6.

As for `O=C1c2c(O)cc(O)cc2OC(c2ccc(O)c(O)c2)C1O` (single isomer, unassigned; (+)) [(+)-Taxifolin], the cell number stood at 83.9.

The molecule `Cc1ccc(-c2n[nH]c3c2C(c2cccc(O)c2)N(c2ccc(C(=O)O)cc2)C3=O)cc1` (stereo not given) returned a cell number of 92.6.

As for `Cn1cnc2c(F)c(Nc3ccc(Br)cc3Cl)c(C(=O)NOCCO)cc21`, the cell number worked out at 91.8.

Take `NCC1CCC(C(=O)O)CC1` (stereo not given) [Tranexamic acid]: the cell number was 104.

In turn, `CCN1CCCC1CNC(=O)c1c(O)c(Cl)cc(Cl)c1OC.O=C(O)C(O)C(O)C(=O)O` [S(+)-Raclopride L-tartrate] yielded a cell number of 105.

In the case of `NC(=O)C(=O)[O-].[Na+]` [Sodium Oxamate], the cell number was found to be 105.

With `CCCCCCC=CCCCCCCCC(=O)O` [9(Z)-Hexadecenoic acid], the cell number came out at 104.

Molecule `CS(=O)(=O)CCNCc1nc(-c2ccc3ncnc(Nc4ccc(OCc5cccc(F)c5)c(Cl)c4)c3c2)cs1.Cl.Cl` yielded a cell number of 99.7.

Molecule `CCCCCCCCCCCCCCCCCC(=O)OC(CC(=O)O)C[N+](C)(C)C.[Cl-]` (racemic) [DL-Stearoylcarnitine chloride] returned a cell number of 84.3.

The molecule `CCC=CCC=CCC=CCC=CCCCCC(=O)O.[Na]` [6(Z), 9(Z), 12(Z), 15(Z)-Octadecatetraenoic acid] showed a cell number of 91.9.

Turning to `CN(C)CCCOc1nn(Cc2ccccc2)c2ccccc12` [Benzydamine], the cell number was found to be 83.7.

As to `CS(=O)(=O)c1ccc(-c2cc(Br)sc2-c2ccc(F)cc2)cc1`, the cell number was determined as 100.

Consider `CCCCCCCCCCCC=CCC=CCCCC(=O)O` [5(Z), 8(Z)-Eicosadienoic acid], for which the cell number came out at 96.9.

Take `Cl.Cl.NCCC(=O)NCCc1cnc[nH]1` [Carcinine dihydrochloride]: the cell number was determined as 107.

The molecule `COc1ccc2c(c1OC)N=C(NC(=O)c1cccnc1)N1CCN=C21` displayed a cell number of 93.2.

`CSC(=N)N.CSC(=N)N.O=S(=O)(O)O` [S-Methylisothiourea hemisulfate]: the cell number was determined as 98.6.

`Nc1ncnc2n[nH]c(Nc3ccc(F)cc3)c12` [MNK1 Inhibitor] yielded a cell number of 110.

For `COc1cccc(-c2cc(=O)c3ccccc3o2)c1N`, the cell number was 105 and 103.

Turning to `COc1ccc(CC(=O)NC(N=C(NC#N)Nc2cccc3ncccc23)C(C)(C)C)cc1OC` (stereo not given), the cell number was 107.

The molecule `CCCCCCCCCCCCCCCC(=O)C(F)(F)F` returned a cell number of 108.

`Cn1cc(C2=C(c3cn(CCCSC(=N)N)c4ccccc34)C(=O)NC2=O)c2ccccc21` gave a cell number of 21.3.

`CC1=CC(=O)c2ccccc2C1=O` [Menadione]: the cell number was found to be 82.8.

As to `Cc1ccc(C)c(OCCCC(C)(C)C(=O)O)c1` [Gemfibrozil], the cell number came to 99.1.

Molecule `Cc1ccccc1C(OCCN(C)C)c1ccccc1.Cl` (stereo not given) [Orphenadrine hydrochloride] gave a cell number of 111.

On to `CCOC(=O)C1=C(C)NC(=S)NC1c1cccc(O)c1` (stereo not given) [Monastrol], for which the cell number was found to be 112.

`NC(=O)c1ccc(-c2nc(-c3ccc4c(c3)OCCO4)c(-c3ccccn3)[nH]2)cc1` yielded a cell number of 108.

The molecule `NC(=O)N1C(=O)/C(=C(\O)c2cccs2)c2cc(Cl)ccc21` registered a cell number of 104.
